Laboratory results taken from PubChem BioAssay AID1220 (Sanford-Burnham Center for Chemical Genomics, 2008).
Out of some 190,000 compounds screened, about 1,300 (0.68%) were called active. Cut-off read from the data, not from the text of the source: active = inhibition above about 50%; inactive = the rest. The full list was thinned out, with actives kept by preference.

Each compound was assayed against Mannose-6-phosphate isomerase (Homo sapiens) (UniProt P34949) (assay: MPI inhibition at elevated mannose 6-phosphate – biochemical, fluorescence intensity, high mannose 6-phosphate, primary screen (AID 1220)). Conditions: recombinant PMI enzyme, coupled fluorescence intensity; at 20 µM; active compounds read high.
Mannose-6-phosphate isomerase (Homo sapiens), sequence (P34949 whole entry, looked up): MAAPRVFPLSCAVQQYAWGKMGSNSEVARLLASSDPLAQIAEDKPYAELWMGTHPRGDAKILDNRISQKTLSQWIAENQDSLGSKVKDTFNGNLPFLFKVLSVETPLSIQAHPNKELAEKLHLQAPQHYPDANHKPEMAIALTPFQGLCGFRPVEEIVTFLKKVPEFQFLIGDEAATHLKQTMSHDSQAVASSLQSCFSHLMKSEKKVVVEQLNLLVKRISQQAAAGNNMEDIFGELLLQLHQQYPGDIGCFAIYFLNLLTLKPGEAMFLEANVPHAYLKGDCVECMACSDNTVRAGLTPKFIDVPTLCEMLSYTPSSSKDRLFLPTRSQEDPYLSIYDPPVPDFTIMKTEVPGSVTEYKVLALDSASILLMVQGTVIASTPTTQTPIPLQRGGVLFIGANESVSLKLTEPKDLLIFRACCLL

| Compound | inhibition |
| --- | --- |
| CN(C)c1ccc(NC(=O)c2cn(-c3ccccc3)nc2-c2cccs2)cc1 | 13.7% (inactive) |
| O=C1C=C(Nc2ccccc2O)c2ccccc2C1=O | 62.6% (active) |
| Cc1cc2c(cc(C(=O)OCC(=O)NCc3ccco3)n2C)s1 | -6.2% (inactive) |
| COc1ccc(N/C(C)=C/C(=O)c2ccccc2)cc1 | 14.3% (inactive) |
| COc1ccc(NC(=O)CSc2ncnc3c2cnn3Cc2ccccc2)cc1 | 8.2% (inactive) |
| Cn1cccc1CNC(=O)Nc1ccccc1 | -5.8% (inactive) |
| CC(=O)Nc1ccc(NS(=O)(=O)c2cc(C)sc2C)cc1 | 61.6% (active) |
| COC(=O)c1ccc(NC(=O)Nc2ccccc2F)cc1 | 11% (inactive) |
| Cn1c(CNc2ccccc2O)nc2ccccc21 | 61.3% (active) |
| O=C(Oc1ccc(/C=N/NC(=O)c2ccccc2O)cc1)c1ccccc1 | -12.7% (inactive) |
| COc1cc(OC)cc(C(=O)NC(C(=O)O)C23CC4CC(CC(C4)C2)C3)c1 (stereo not given) | -4.9% (inactive) |
| CCOC(=O)N1CCN(c2cccc(C)c2C)CC1 | -11.4% (inactive) |
| CCCCNC(=O)c1onc(CSc2cc(C)cc(C)c2)c1C(=O)O | -4% (inactive) |
| Cc1[nH]c2ccccc2c1/C=C/C(=O)c1ccccc1 | 3.9% (inactive) |
| CN1C(=O)N(C)c2ccc(C=O)c3cccc1c23 | 63.6% (active) |
| Clc1cccc(Cl)c1CNc1ccc(N2CCCC2)cc1 | 84.4% (active) |
| COc1ccc(CCNC(=O)CN2C(=O)NC(C)(c3ccc([N+](=O)[O-])cc3)C2=O)cc1 (stereo not given) | -0.6% (inactive) |
| CN(CC(=O)Nc1ccc(F)cc1)c1ccc(S(=O)(=O)N2CCCC2)cn1 | 1.4% (inactive) |
| Cc1cccc(/N=C/c2c(O)ccc3oc4c(c23)CCCC4)n1 | 13.6% (inactive) |
| COCCCNC(=S)Nc1ccc(C)cc1[N+](=O)[O-] | 5.7% (inactive) |
| O=C(C/C=N\OCc1ccc(Cl)cc1Cl)Nc1ccccc1 | 15.2% (inactive) |
| c1ccc(N2CCN(c3cnc4ccccc4n3)CC2)cc1 | 5% (inactive) |

| Compound | inhibition |
| --- | --- |
| O=Cc1ccc(O)c(O)c1 | -5% (inactive) |
| COc1ccc(C(=O)/C=C/c2cc(OC)c(O)c(OC)c2)c(F)c1 | 62.9% (active) |
| N#Cc1ccc(C(=O)Nc2cc(S(=O)(=O)N3CCCC3)ccc2OCC(F)(F)F)cc1 | -0.6% (inactive) |
| Cc1cccc(NC2=C(NC(=O)c3ccccc3)C(=O)c3ccccc3C2=O)c1 | 6.2% (inactive) |
| O=C(CCCN1C(=O)/C(=C\c2ccco2)SC1=S)Nc1ccc2ccccc2c1 | -8.1% (inactive) |
| O=C(c1ccccc1)N(Cc1cccnc1)C1(C(=O)Nc2ccccc2)CCCCC1 | -14% (inactive) |
| COC(=O)c1sccc1NC(=O)CSc1nnnn1-c1ccccc1F | 10.3% (inactive) |
| CCCc1c(O)nc(SCC(=O)NCCc2ccc(OC)c(OC)c2)[nH]c1=O | 6.4% (inactive) |
| S=C(Nc1ccccc1Cl)N1CCCC1 | 13.6% (inactive) |
| N#CC1=C2SCN(Cc3ccco3)CN2C(=O)CC1c1c(F)cccc1Cl (stereo not given) | -26.5% (inactive) |
| Cc1cc(/C=C(\C#N)C(=O)NC2CCCCCC2)c(C)[nH]1 | 1.5% (inactive) |
| CN1C(=O)NC(c2ccccc2)C2=C1CN(c1ccc3ccccc3c1)C2=O (stereo not given) | 9.4% (inactive) |
| CC(CCc1ccccc1)NC(=O)C(=O)N1CCOCC1 (stereo not given) | 0.1% (inactive) |
| N#Cc1c(N2CCCCC2)nc(N)c2c(N)nc3c(c12)CC(c1ccccc1)O3 (stereo not given) | 56.5% (active) |
| CC(=O)OCCCNc1cc(Sc2ccc(Cl)cc2)c2nonc2c1[N+](=O)[O-] | 56.3% (active) |
| Cc1ccc(N2CSC3=C(C#N)C(c4cccs4)CC(=O)N3C2)cc1 (stereo not given) | -74.9% (inactive) |
| CCCCSc1cnn(-c2ccccc2)c(=O)c1SCCCC | 5.9% (inactive) |
| CC1CN(c2nc3ccccc3cc2-c2ccccc2)CC(C)O1 (stereo not given) | 5.7% (inactive) |
| O=C(Nc1ccccc1)C1=C[C@@H](c2coc3ccccc3c2=O)C[C@@H](OCCCCO)O1 | 10.1% (inactive) |
| Cc1nn(C)c(C)c1N=Cc1c(O)ccc2ccccc12 | 50.3% (active) |
| Cc1ccc(S(=O)(=O)N(C)C)cc1NC(=O)COC(=O)c1n[nH]c(=O)c2ccccc12 | -8% (inactive) |
| Cc1ccc2c(c1)NC(C(C)(C)C)CO2 (stereo not given) | -5.8% (inactive) |

| Compound | inhibition |
| --- | --- |
| COc1c(Cl)cc(C(=O)Nc2ccccc2C(=O)O)cc1Cl | 0.7% (inactive) |
| CCOC(=O)c1cnc2ccc(OCC)cc2c1NCc1cccnc1 | 62.8% (active) |
| Cc1cc(NC(=O)COC(=O)C2COc3ccccc3O2)no1 (stereo not given) | -4.4% (inactive) |
| COc1cc(NC(=O)C2=C(N3CCOCC3)/C(=C/c3ccc(Cl)cc3)CC2)cc(OC)c1OC | 23.9% (inactive) |
| CSc1ccc(C2C(C#N)=C(N)N(c3ccccc3)C3=C2C(=O)CCC3)cc1 (stereo not given) | 29.9% (inactive) |
| C#CCOCCOCCOCCNc1nc(N2CCN(C(=O)[C@H](CCC(=O)O)n3cc(C(N)Cc4ccc(O)cc4)nn3)CC2)nc(N2CCN(C(=O)[C@H](CCC(=O)O)n3cc(C(N)[C@H](C)CC)nn3)CC2)n1 (stereo not given in full) | -33.1% (inactive) |
| O=C1Nc2ccc(NS(=O)(=O)c3cccs3)c3cccc1c23 | 65.7% (active) |
| [O-]/C(=C(\C(=S)Nc1cccc2ccccc12)[n+]1ccccc1)c1ccc(Cl)s1 | 5.8% (inactive) |
| Oc1ccc(C=Nc2ccc(N3CCOCC3)cc2)c(O)c1 | 13.7% (inactive) |
| Cc1cccc2cc(C3CC(c4cccs4)=NN3C(=O)CCC(=O)O)c(Cl)nc12 (stereo not given) | 8.9% (inactive) |
| CC(C)Cn1[nH]c2c3c(ccc2c1=O)C(=O)c1ccccc1C3=O | 60.3% (active) |
| O=C(C/C=N/OCc1ccccc1F)c1cnc(-c2ccc(Cl)cc2)s1 | 1.3% (inactive) |
| CCCC1=[N+](CC(C)=O)CCn2c(C)ccc21 | -7.3% (inactive) |
| COc1ccc2c(C)c(Cc3ccccc3)c(=O)oc2c1OC | 0.1% (inactive) |
| COC(=O)c1ccc(CSc2nnc(-c3ccc4c(c3)OCO4)n2-c2ccccc2)o1 | -8.3% (inactive) |
| Cc1nnc(Sc2nc3c(c(=O)n(C)c(=O)n3C)n2Cc2ccc(Cl)cc2)s1 | 7.9% (inactive) |
| O=C(CSc1nnc(SCc2ccccc2)s1)N/N=C/C=C\c1ccco1 | -23% (inactive) |
| O=C(COc1ccc2ccccc2c1)Nc1ccc2c3c(cccc13)CC2 | -1.8% (inactive) |
| COCCOc1ccc(C(F)(F)F)cc1N | 8.3% (inactive) |
| C#CCNC(=O)C1=C[C@H](c2ccc(Br)cc2)C[C@H](OCCCCO)O1 | 37.7% (inactive) |
| N#Cc1c(Nc2ccccc2)sc(C(=O)c2ccc(F)cc2)c1N | 1.5% (inactive) |
